# From PubChem BioAssay
# Tb PYK inh – qHTS of Trypanosoma Brucei Inhibitors; pyruvate kinase (Trypanosoma brucei), Q57TT1; TbPYK enzyme, Kinase-Glo Plus ATP luminescence, 45 min; Potency, µM (doses to about 76.8 µM), for inactives: at the top dose activity, negative = inhibition, hits mostly inhibitors; hit rate 0.12% among 410,000; AID 624173, 2012; further: nearly all actives have a fitted effect of over 50% in size
#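 Quantitative HTS: titrated library compounds versus trypanosomal pyruvate kinase in TEA buffer (pH 7.2) containing KCl, MgCl2, BSA and Tween-20. Reactions were initiated with ADP, 130 uM final. Kinase-Glo Plus luminescence was read after 45 min at RT.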
# Sm TGR block – qHTS Assay for the Inhibitors of Schistosoma Mansoni Peroxiredoxins. hit rate 3% among 360,000. Potency, µM (series often up to 114 µM), inactives show top-dose activity change, negative = inhibition, actives largely listed as inhibitors. AID 485364, 2010. purified TGR, DTNB reduction, TNB absorbance 405 nm; further: nearly all actives have a fitted effect of over 60% in size
#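 First, TGR (20 nM dispensed) and NADPH were mixed with compound. Second, a 15 min room-temperature incubation followed. Third, further NADPH and then DTNB were added to start the reaction. Finally, TNB absorbance was monitored kinetically.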
# LmPK inh – qHTS Assay for Inhibitors of Leishmania Mexicana Pyruvate Kinase (LmPK) | purified LmPK, Kinase-Glo ATP luminescence, 1 h | AID 1721, 2009 | hit rate 0.37% among 290,000 | Potency, µM (top dose mostly 57.5 µM), inactives show at the highest dose activity change, negative = inhibition, most hits filed as inhibitors | Q27686
# Target sequence (Q27686 whole entry, looked up): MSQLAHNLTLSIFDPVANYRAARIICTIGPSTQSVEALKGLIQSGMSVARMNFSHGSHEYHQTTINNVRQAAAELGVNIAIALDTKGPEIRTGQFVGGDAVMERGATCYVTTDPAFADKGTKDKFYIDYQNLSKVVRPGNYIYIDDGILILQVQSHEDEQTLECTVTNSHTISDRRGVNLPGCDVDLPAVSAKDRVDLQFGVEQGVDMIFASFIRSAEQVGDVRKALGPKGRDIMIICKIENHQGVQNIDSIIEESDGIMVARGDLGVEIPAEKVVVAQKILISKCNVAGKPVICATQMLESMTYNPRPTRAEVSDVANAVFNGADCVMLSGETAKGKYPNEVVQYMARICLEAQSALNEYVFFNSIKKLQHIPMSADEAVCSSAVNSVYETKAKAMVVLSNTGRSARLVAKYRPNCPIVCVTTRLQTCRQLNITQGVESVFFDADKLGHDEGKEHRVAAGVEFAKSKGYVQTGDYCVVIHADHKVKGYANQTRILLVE
#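 0.1 nM LmPK, 0.5 mM PEP, 0.1 mM ADP; 50 mM imidazole pH 7.2, 7 mM MgCl2, 50 mM KCl; 1 h RT. Kinase-Glo luminescence readout, normalized to no-enzyme (full inhibition) and uninhibited wells.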
# AMA1-RON2 inh – qHTS for Inhibitors of AMA1-RON; Towards Development of Antimalarial Drug Lead: Primary Screen; Plasmodium falciparum AMA1 (3D7) - RON2 peptide interaction; AlphaScreen AMA1-biotinylated RON2 peptide binding; Potency, µM (doses to about 58.2 µM), without a hit: at the top dose activity change, negative = inhibition, actives largely listed as inhibitors; hit rate 0.2% among 360,000; AID 720542, 2013;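 further: 0% = vehicle wells and -100% = peptide control; nearly all actives have a fitted effect of over 45% in size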
#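 AMA1 (3D7) with his tag at 25 nM final met compounds first, then biotinylated RON2 peptide at 25 nM; detection used donor plus acceptor beads, 10 µg/mL apiece, read by AlphaScreen after 30 min at room temperature.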
# RE007 growth inh – qHTS Assay for Inhibitors of the HIV-1 protein Vpr | hit rate 0.21% among 360,000 | S. pombe RE007 Vpr strain, BacTiter-Glo ATP luminescence, 24 h | Potency, µM (titrated, usually from 92.2 µM), for the others: top-dose activity change, negative = less growth, most hits filed as inhibitors; active means well fitted falling curve with a large enough effect; inconclusive means small, poorly fitted or top-dose-only effect; inactive means no such curve, though single readings can be large or run the other way; further: nearly all actives have a fitted effect of over 50% in size
#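 Fission yeast RE007 carrying one integrated HIV-1 vpr copy, seeded at OD 0.01 in PMG+AL medium with 23 nL pinned compound. Grown 24 h at 30 degrees; viability read by BacTiter-Glo luminescence after 5 min.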
# * = called active by the depositor; u = inconclusive; x = not tested or not shown; ! = not active in a repeat; [ ] = another dose, or the depositor's remark. A selection: hits, their analogues and other compounds. The true share with any hit is near 3.2%. Unless noted, the call rests on the fitted dose curve; in most records, active means well fitted curve in the direction sought with a large enough effect; inconclusive means small, poorly fitted or top-dose-only effect, or another doubt; inactive means no such curve, though single readings can be large; an effect the other way counts as inactive or inconclusive. Unless noted, on the % scale 0 is the no-effect control and ±100 the full control effect; potency means the concentration at half of the fitted maximal effect.
SMILES,Tb PYK inh,Sm TGR block,LmPK inh,AMA1-RON2 inh,RE007 growth inh
S=c1[nH]nc(-c2ccc(Cl)cc2)n1/N=C/C=C/c1ccco1,u,39.8µM*,-8.5%,54.0%,-1.1%
Cc1cnc(CNC(=O)CC2C(=O)NCCN2Cc2cccc(F)c2F)cn1 (stereo not drawn),0.5%,17.8µM*,-1.4%,80.5%,5.3%
CO[C@]1(NC(=O)Cc2cccs2)C(=O)N2C(C(=O)O)=CC(COC(N)=O)S[C@H]21 (stereo partly drawn),2.4%,x,x,x,x
COc1ccccc1/C=C1\C(=O)NC(=S)N(c2ccccc2)C1=O,u,8.91µM*,2.0%,4.3%,5.5%
CCOc1ccc(S(=O)(=O)NCC(c2ccco2)S(=O)(=O)c2cccs2)cc1 (stereo not drawn),0.9%,0.1µM*,x,x,x
CC(C)COC(=O)NCC12C=CC(O1)C1C(=O)N(c3ccc(Cl)cc3)C(=O)C12 (stereo not drawn),-23.3%,1.58µM*,-21.2%,-16.0%,1.58µM*
Cc1cccc(N2C(=O)C(CC(=O)Nc3cccc(F)c3)N(Cc3cccs3)C2=O)c1 (stereo not drawn),0.5%,3.3%,x,x,x
CC(=O)c1ccc(OCc2cc(C(=O)N(C)Cc3ccccn3)no2)cc1,-4.8%,12.6µM*,-4.6%,7.6%,1.9%
O=C1/C(=C\c2ccco2)SC(=S)N1c1ccc(O)cc1,-1.0%,u,0.5%,-22.2%,u
CCOC(=O)[C@H](CCc1ccccc1)N[C@H]1CCCN2CCC[C@@H](C(=O)O)N2C1=O,4.2%,x,x,x,x
O=C(/C=C\c1ccco1)Oc1cccc2cccnc12,-5.5%,u,20.0%,65.9%,u
CCC(C)C1OC2(C=CC1C)CC1CC(C/C=C(\C)C(OC3CC(OC)C(OC4CC(OC)C(NC(C)=O)C(C)O4)C(C)O3)C(C)/C=C/C=C3\COC4C(O)C(C)=CC(C(=O)O1)C34O)O2 (stereo not drawn) (tested in a mixture with another compound),-4.5%,x,x,x,x
Cc1ccc(C(=O)N2CC=C(c3ccccc3)CC2)o1,-2.6%,28.2µM*,x,-19.6%,-19.3%
Cc1ccc(N2C(=O)CS(=O)C(c3ccccc3)C2=O)cc1C (stereo not drawn),u,1.12µM*,-11.7%,-2.9%,-0.6%
C#CCNC(=O)C1=C[C@@H](C2CCCCC2)[C@H](CCCO)[C@@H](OCC)O1,0.1%,39.8µM*,10.2%,9.2%,8.0%
NC1=NC(=O)/C(=C\c2ccc(O)c([N+](=O)[O-])c2)S1,2.5%,4.5%,-14.0%,10.3%,-23.9%
O=C(NC(=S)Nc1ccccc1[N+](=O)[O-])c1ccco1,7.1%,50.1µM*,0.2%,4.9%,-20.4%
COc1ccc(CCNC(=O)CCc2c(C)nc3cc(-c4ccccc4OC)nn3c2C)c(OC)c1,-8.4%,6.5%,x,x,x
CCc1nn2c(-c3ccco3)ccnc2c1-c1ccccc1,-2.2%,19.9%,x,x,x
CCOC(=O)c1cc(OC(=O)c2ccc(OC)c(OC)c2)n(-c2ccccc2)n1,-21.0%,-18.9%,x,x,x
CCc1ccc(NC(=O)c2nc(S(=O)(=O)Cc3ccccc3)ncc2Cl)cc1,x,6.31µM*,-1.2%,x,x
Oc1c(Br)cc(Br)cc1CNc1cnc2ccccc2c1,-3.5%,12.6µM*,-0.9%,10.1%,-24.2%
COc1ccc(C(=O)CN2CCN(S(=O)(=O)c3cccc([N+](=O)[O-])c3)CC2)cc1OC,-1.6%,-22.9%,1.8%,-0.1%,-4.6%
COc1ccc2[nH]c(C)c(C(=O)CN(C)C)c2c1,4.9%,39.8µM*,7.3%,14.2%,5.6%
O=c1c2ccccc2nc(/C=C/c2ccc([N+](=O)[O-])cc2)n1CCCO,1.0%,-10.1%,0.7%,5.0%,20.3%
SMILES,Tb PYK inh,Sm TGR block,LmPK inh,AMA1-RON2 inh,RE007 growth inh
O=C(c1[nH]ncc1-c1cccc(Br)c1)C1CO1 (stereo not drawn),10.1%,11.2µM*,0.4%,14.6%,-2.9%
COCCCNC(=O)c1cccc(S(=O)(=O)N2CC3(C)CC2CC(C)(C)C3)c1 (stereo not drawn),0.2%,-2.0%,x,86.5%,2.3%
COc1cc(/C=C2/C(=O)NC(=O)N(c3ccccc3)C2=O)ccc1O,u,u,-0.6%,-9.3%,6.7%
CCC(OC(=O)c1cccs1)C(=O)NCc1ccco1 (stereo not drawn),-1.0%,56.2µM*,-0.8%,-14.1%,-5.1%
CC(=O)c1c(C)oc2c1cc(NS(=O)(=O)c1ccc(C(=O)O)cc1)c1ccccc12,-9.7%,-26.7%,-1.5%,20.2%,5.7%
CCCS(=O)(=O)c1c(S(=O)(=O)CCC)c2c(N)cccn2c1C(=O)c1ccc(F)cc1,-9.8%,22.4µM*,-13.6%,20.2%,4.6%
CCOC(=O)c1c(-c2ccc(C)o2)csc1NC(=O)CN1CCN(CC)CC1,-26.4%,50.1µM*,2.1%,1.0%,3.8%
CC12CC3(C)CC(C)(C1)CC(C(=O)NC1=NCCS1)(C2)C3,0.7%,x,x,8.2%,25.1µM*
COC(=O)CC1c2ccccc2C=C(C2CC2)N1C(=O)OC (stereo not drawn),x,x,-9.3%[11.5 µM],x,x
C=CCN1C(=O)NC(=O)/C(=C\c2ccc(-c3ccccc3[N+](=O)[O-])o2)C1=O,u,u,-2.0%,-10.6%,-1.4%
Cc1ccc(S(=O)(=O)N2CCc3nc(-c4ccccc4)c4c(c3C2)CO[C@@H](C)C4)cc1,x,x,-5.1%[11.5 µM],x,x
COCCC1CCCCN1C(=O)c1cc(COc2cccc(C(C)=O)c2)on1 (stereo not drawn),2.8%,-20.5%,-5.7%,-0.3%,2.0%
Cc1cc2oc3c(c(=O)c2cc1C)C(c1ccc(C(C)C)cc1)N(c1nc(C)c(C)s1)C3=O (stereo not drawn),-3.8%,3.2%,x,x,x
COc1ccc(NC(=S)Nc2ccc3nsnc3c2)cc1,-3.6%,39.8µM*,4.3%,56.8%,-14.8%
CNC(=S)Nc1cccc(-c2cnc3ccccc3n2)c1,4.6%,11.2µM*,-1.4%,22.6%,-2.9%
Clc1cccc(C2Nc3cccc4cccc(c34)N2)c1,-20.8%,3.16µM*,-1.2%,-7.2%,5.6%
O=C(Nc1ccccc1C(F)(F)F)C(O)(c1ccccc1)C1CCCCC1 (stereo not drawn),3.4%,3.98µM*,x,5.5%,-16.1%
